Compounds without any hit were thinned out: in the full panel of roughly 83,000, 20% have a hit.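 Single-dose data. Exposure time 48 hours. Values below 10 considered active.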 Unmarked numbers belong to inactive results. Calls of active or inactive are those of the source.
tested on: OVCAR-4 ovarian; assay: NCI-60 one-dose screen, 48 h (100 = growth as untreated, 0 = no growth, -100 = all killed); settings: 10 µM unless noted
Description: Growth inhibition of the OVCAR-4 human tumor cell line is measured as a screen for anti-cancer activity. Cells are grown in 96 well plates and exposed to the test compound for 48 hours. Compounds are tested at a single concentration, which is 10^-5 M for most compounds. The reported endpoint is percent growth (GI% or GIPRCNT), where numbers from 0 - 100% represent growth inhibition, and numbers from -100% - 0 represent cell death. For example, a value of 40 represents 60% growth inhibition. A value of 0 means no net growth occurred over the course of the experiment. A value of -40 indicates 40% of cells at the beginning of the experiment died by the end of the experiment. A value of -100 means all cells are dead at the end of the experiment.
NCI-60 Human Tumor Cell Lines Screen was performed using the standard one-dose NCI protocol, which is described in more detail at https://dtp.cancer.gov/discovery_development/nci-60/default.htm.
Compounds with GIPRCNT values below 10 were considered active. Activity score was based on GIPRCNT using the following formula: […]
Score is 0 for GIPRCNT values of 100 or above, 50 for GIPRCNT values of 0, and 100 for GIPRCNT values of -100.

Q: For `CCCCCCCCOC(=O)C(C)OC(=O)OCCOCCOC(=O)OC(C)C(=O)OCCCCCCCC` (stereo not given), which growth is on record?
A: The growth was 117%.

Q: How did the growth turn out when `CCNCCCn1c2c(c3ccc(Cl)cc3c1=O)C(=O)c1cc(OC)cnc1-2` was run?
A: Its growth is 52.2%.

Q: `Oc1ccccc1-c1nnc(COc2ccc(Cl)cc2Cl)o1` was tested. Which growth did it give?
A: The growth was 49.3%.

Q: For `COc1cc(C2CC(c3ccc(Cl)cc3)=NN2C=O)ccc1Oc1ccnc2cc(Cl)ccc12` (stereo not given), which growth is on record?
A: The growth was 28.1%.

Q: `COc1ccc(Nc2nc(N)nc3c(=O)[nH]ccc23)cc1` was tested. Which growth did it give?
A: The growth was 111%.

Q: Which growth does the source give for `CCCCCCCCCCCCCCCCCC1=NCCN1CCO` here?
A: Its growth is 115%.

Q: Which growth does the source give for `Fc1ccc(-c2nc(-c3ccc(-c4nc5ccc(F)cc5[nH]4)cc3)no2)cc1` here?
A: The growth was -8.43% (active).

Q: For `CC(C)(C)c1cc(C[P+](c2ccccc2)(c2ccccc2)c2ccccc2)cc(C(C)(C)C)c1O`, which growth is on record?
A: Its growth is 16.2%.

Q: How did the growth turn out when `Cc1cc(-c2ccc(N=Nc3c(S(=O)(=O)O)cc4cc(S(=O)(=O)O)cc(O)c4c3O)c(C)c2)ccc1N=Nc1c(S(=O)(=O)O)cc2cc(S(=O)(=O)O)cc(O)c2c1O` was run?
A: Its growth is 103%.

Q: With `CC(=O)Nc1ccc(/C=N/N2CCCCCC2)cc1` as the compound, how does the growth read?
A: The growth was 99.1%.

Q: For `COc1cccc(/C=N\Nc2ccc([N+](=O)[O-])cn2)c1O`, which growth is on record?
A: Its growth is 29.5%.

Q: For `Cc1ccccc1NC(=O)c1sc2nc3c(cc2c1N)C(=O)CCC3`, which growth is on record?
A: The growth was 67.6%.

Q: With `CCN(CC)CCNC(=O)n1cc(-c2ccncc2)c(-c2ccc(Cl)c(OC)c2)n1` as the compound, how does the growth read?
A: Its growth is 92.6%.

Q: `CCOC(=O)C1C(=O)C=C(c2ccccc2)CC1c1sc(N(C)Cc2ccccc2)nc1Cl` (stereo not given) was tested. Which growth did it give?
A: Its growth is 90.7%.

Q: How did the growth turn out when `C=C1C(=O)O[C@H]2[C@H]1CC/C(COC(=O)NCc1c[nH]c3ccc(OC)cc13)=C\CC[C@@]1(C)O[C@@H]21` was run?
A: Its growth is 19.9%.

Q: With `OC(CCCCCCCCC(O)CN1CCc2ccccc2C1)CN1CCc2ccccc2C1` (stereo not given) as the compound, how does the growth read?
A: Its growth is 96.2%.

Q: `CCCCCCCCCCCCCCCCCC(=O)[O][Sn]([CH2]CCC)([CH2]CCC)[CH2]CCC` was tested. Which growth did it give?
A: Its growth is -98% (active).

Q: How did the growth turn out when `Nc1nc(NC2CC2)cc(-c2cccc(Cl)c2Cl)n1` was run?
A: The growth was 73.4%.

Q: For `CCCCCCCCCCCCCCCCCC(=O)OCCCCCCCCCCCCC`, which growth is on record?
A: Its growth is 113%.

Q: With `O=C(O)c1ccccc1Oc1cc(-c2ccco2)nc(OCCN2CCOCC2)n1` as the compound, how does the growth read?
A: The growth was 108%.

Q: How did the growth turn out when `CC(C)(C)OC[C@@H]1N=C(c2ccc(Br)cc2)Nc2nc3ccccn3c2C1=O` was run?
A: Its growth is 82.3%.

Q: For `CC1OC(n2c3ccccc3c3c4c(c5c6ccccc6[nH]c5c32)C(=O)N(CCN2CCOCC2)C4=O)CC(O)C1O` (stereo not given), which growth is on record?
A: Its growth is 46.5%.

Q: Which growth does the source give for `O=C(CSc1nnc(Cc2ccccc2Nc2c(Cl)cccc2Cl)n1-c1ccccc1)N1N=C(c2ccc3ccccc3c2)CC1c1ccc(Cl)cc1` (stereo not given) here?
A: The growth was 88.7%.

Q: For `COc1nccc2c(Sc3ccccc3)nc(N)nc12`, which growth is on record?
A: The growth was 99.7%.

Q: With `Cc1ccc2c(C)c3c(ccc4ccccc43)c[n+]2c1` as the compound, how does the growth read?
A: Its growth is 56.3%.

Q: `O=C(O)c1cc2cc(OCc3ccccc3)ccc2[nH]1` was tested. Which growth did it give?
A: The growth was 97.5%.

Q: With `O=[N+]([O-])c1ccc(Sc2nc(Cl)nc(NC3CCCC3)n2)cc1` as the compound, how does the growth read?
A: The growth was -100% [100 µM] (active).

Q: Which growth does the source give for `CS(=O)(=O)c1ccc(C(=O)N/N=C/c2ccccc2Cl)cc1` here?
A: The growth was 95.9%.

Q: Which growth does the source give for `COc1cc(OC)c2sc(-c3ccc(-n4cncc4-c4ccc(OC)c(N)c4)cc3)nc2c1` here?
A: The growth was 78%.

Q: With `CCCCCCCC/C=C\CCCCCCCC(=O)OCCCCCC` as the compound, how does the growth read?
A: Its growth is 113%.

Q: Which growth does the source give for `Cc1[nH]c2ccccc2c1C1=CC(=O)C=CC1=O` here?
A: The growth was 85.6%.

Q: For `CS(=O)(=O)c1ccc(C(=O)N/N=C/c2ccc3c(c2)OCO3)cc1`, which growth is on record?
A: Its growth is 109%.

Q: For `COC(=O)[C@H](Cc1cn(C)cn1)NC(=O)[C@H](CC(C)C)NC(=O)Nc1cc(C(F)(F)F)cc(C(F)(F)F)c1`, which growth is on record?
A: The growth was -97% [100 µM] (active).

Q: With `CCCCSc1ncnc2c1ncn2C1CCCCO1` (stereo not given) as the compound, how does the growth read?
A: The growth was 108%.

Q: With `COc1ccccc1/C=N\Nc1ccc([N+](=O)[O-])cn1` as the compound, how does the growth read?
A: Its growth is 115%.

Q: `COc1cccc(-c2nc3sccn3c2-c2ccnc(NCCN3CCCN(C)S3(=O)=O)n2)c1` was tested. Which growth did it give?
A: The growth was 78%.

Q: With `Oc1ccc(-c2nc3ccccc3s2)cc1CN(Cc1ccccn1)Cc1ccccn1` as the compound, how does the growth read?
A: Its growth is 18%.

Q: For `CN1CCC2(CC1)N=C(SCC(=O)Nc1cnc3ccccc3c1)C(c1ccc(Br)cc1)=N2`, which growth is on record?
A: The growth was 65.8%.

Q: Which growth does the source give for `NS(=O)(=O)c1ccc(CCn2c(SCC(=O)N/N=C/c3ccccc3O)nc3ccccc3c2=O)cc1` here?
A: Its growth is 83.3%.

Q: For `C=CCCCCOc1cccc(/C=C2\N=C3SCCCN3C2=O)c1`, which growth is on record?
A: The growth was 87.6%.

Reference: PubChem BioAssay (NCI)
